Screening results as filed in PubChem BioAssay.
BoNT A protease = BoNT/A light chain protease inhibitors, primary screen, biochemical, flow cytometry, MLPCN library. multiplex microsphere protease substrate cleavage. AID 588499, 2011. inhibition, % at 10 µM. 0.17% of 360,000 active
Bead autofluor = flagged as autofluorescent in microsphere protease counterscreen | compound autofluorescence counterscreen, microsphere flow cytometry; hits give high values | fluorescence intensity (no concentration beside the values) | 3.1% of 360,000 active | AID 624483; in the data active = fluorescence intensity above about 16000; inconclusive = no clear call, values can overlap the other calls
BoNT-F LC inh = BoNT/F light chain protease inhibitors, primary screen, biochemical, flow cytometry, MLPCN library. Botulinum neurotoxin type F light chain protease (Clostridium botulinum). Multiplex microsphere protease cleavage assay. inhibition, % at 10 µM. 0.22% of 360,000 active. AID 588497, 2011; in the data active = inhibition above about 35%, passing the limit was not always enough; inconclusive = no clear call, values can overlap the other calls
Anthrax LF inh2 = Bacillus anthracis LF protease inhibitors, primary screen, biochemical, multiplex microsphere, MLPCN library. AID 588501, 2011. Lethal factor (Bacillus anthracis), P15917. 0.12% of 360,000 active. multiplex microsphere protease cleavage assay. inhibition, % at 10 µM
Target sequence (P15917 whole entry, looked up): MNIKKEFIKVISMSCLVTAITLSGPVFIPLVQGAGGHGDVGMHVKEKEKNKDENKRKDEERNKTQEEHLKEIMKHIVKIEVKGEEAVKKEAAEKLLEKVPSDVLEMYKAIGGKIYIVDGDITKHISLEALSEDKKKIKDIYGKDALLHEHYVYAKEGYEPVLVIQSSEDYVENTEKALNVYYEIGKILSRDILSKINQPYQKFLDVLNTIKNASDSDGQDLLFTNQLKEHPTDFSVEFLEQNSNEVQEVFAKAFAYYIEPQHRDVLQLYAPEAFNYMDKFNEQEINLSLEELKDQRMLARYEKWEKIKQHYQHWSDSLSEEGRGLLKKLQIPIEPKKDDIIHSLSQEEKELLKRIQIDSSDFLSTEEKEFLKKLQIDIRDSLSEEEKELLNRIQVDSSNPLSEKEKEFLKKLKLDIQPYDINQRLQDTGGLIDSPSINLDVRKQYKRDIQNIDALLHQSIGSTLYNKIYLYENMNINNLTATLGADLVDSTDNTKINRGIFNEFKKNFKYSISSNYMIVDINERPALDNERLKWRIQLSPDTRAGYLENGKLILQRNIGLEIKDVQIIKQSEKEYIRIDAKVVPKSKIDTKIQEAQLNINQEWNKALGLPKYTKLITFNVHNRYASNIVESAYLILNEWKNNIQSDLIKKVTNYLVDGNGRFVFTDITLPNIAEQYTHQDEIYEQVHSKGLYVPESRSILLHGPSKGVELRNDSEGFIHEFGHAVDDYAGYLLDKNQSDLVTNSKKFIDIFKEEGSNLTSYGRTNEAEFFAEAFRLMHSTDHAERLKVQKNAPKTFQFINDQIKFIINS
Numbers stand for hits; 0 = inactive; ? = inconclusive; + = active, no number. A selection: hits, their analogues and other compounds. The true share with any hit is near 3.5%. Rule as the data show it, unless noted: active = inhibition above about 30%; inconclusive = no clear call, values can overlap the other calls; inactive = below that.

SMILES	BoNT A protease	Bead autofluor	BoNT-F LC inh	Anthrax LF inh2
COc1ccc(CCNC(=O)c2nnn(CC(=O)Nc3ccc(C)cc3C)c2N)cc1OC	0	0	0	0
COc1ccc(C2C(C#N)=C(C)NC3=C2C(=O)c2ccccc23)cc1 (stereo not drawn)	0	0	0	0
O=S(=O)(c1ccccc1)c1nc(-c2ccco2)oc1NCCN1CCOCC1	0	23098	0	0
Cc1cc(S(=O)(=O)Nc2c(C)ccc3nsnc23)ccc1F	0	16194	0	0
COc1ccccc1COCC(O)CNCC1(N2CCCCC2)CCCCC1 (stereo not drawn)	0	22309	0	0
Cc1ccc(NC(=O)Cn2cccc2)c(Br)c1	0	23334	0	0
CC(C)C[C@H](NC(=O)CCCn1nnc2ccccc2c1=O)C(=O)O	0	0	0	0
O=C(NCc1ccc2c(c1)OCO2)c1cccc(Cl)c1	0	0	0	0
CC(C)(C)NC(=O)CN(C(=O)Cn1nnc(-c2ccccc2F)n1)c1cccc2c1CCCC2	0	17013	0	0
COc1ccc(CCNC(=O)C2CCN(Cc3nc(-c4ccccc4F)oc3C)CC2)cc1OC	0	0	0	0
COCCn1c(C)cc2c(c1=O)C(c1ccco1)C(C#N)=C(N)O2 (stereo not drawn)	0	21595	0	0
CCOC(=O)c1ccc(S(=O)(=O)N2CCN(CC3CC=CCC3)CC2)cc1 (stereo not drawn)	?	17091	0	0
CN1C(=O)CC2(C)C1=CCc1scnc12 (stereo not drawn)	0	0	0	0
CCN(CC(=O)Nc1ccccc1C(F)(F)F)C(=O)c1cc(S(=O)(=O)N2CCCCCC2)ccc1OC	0	?	?	0
COc1ccc(/C=C2\SC(=S)N(CCCC(=O)Nc3ccccn3)C2=O)cc1OC	39	0	0	0
O=C(c1cc(-c2ccc(Cl)c(Cl)c2)on1)N1CCCCC1	0	0	0	0
c1ccc(Cc2nn3c(COc4ccccc4)nnc3s2)cc1	0	24302	0	0
COc1ccc(-n2c(SCC(=O)Nc3ccccc3C)nc(O)c(Cc3ccccc3)c2=O)cc1	0	0	0	0
CCCCCCCn1c(=N)n(CC(=O)c2ccco2)c2ccccc21	0	?	0	71.8
O=C(Nc1cccc(S(=O)(=O)N2CCCCC2)c1)Nc1ccc(Cl)cc1Cl	0	0	0	0
CC(OC(=O)CNC(=O)c1ccc(Cl)c(Cl)c1)C(=O)N1CCOCC1 (stereo not drawn)	0	0	0	0
CCOC(=O)/C=C1/SCC(=O)N1CC(=O)Nc1ccc2c(c1)CCC2	0	0	0	0
CC[n+]1c(/C=C/C=C/c2ccc(N(C)C)cc2)sc2ccccc21	0	0	+	0
Cc1ccc(CCNC(=O)c2nnc(CS(=O)(=O)c3ccccc3)o2)cc1	0	0	0	0
CN(C)c1ccc(CN(C(=O)COc2ccc(F)cc2)C2CCS(=O)(=O)C2)cc1 (stereo not drawn)	0	20985	0	0
SMILES	BoNT A protease	Bead autofluor	BoNT-F LC inh	Anthrax LF inh2
CNc1ccc(Br)cc(C(=O)/C=C/c2cccc(OC)c2)c1=O	0	17911	0	0
COCC(C)NS(=O)(=O)c1ccc(OC)cc1 (stereo not drawn)	0	19695	0	0
O=C(NCCCN1CCc2ccccc2C1)Nc1ccc(Cl)cc1	0	22133	0	0
CC(C)NS(=O)(=O)c1ccc(OCC(=O)Nc2ccc(F)cc2)cc1	0	0	0	0
CCOc1ccc(N2C(=O)CC(/C=C3/N(C)c4ccccc4C3(C)C)C2=O)cc1 (stereo not drawn)	0	0	0	0
C[C@H](NC(=O)Cn1cncn1)c1ccccc1	0	17083	0	0
CCN1C(=O)C(Cc2nc3ccccc3c(=O)n2-c2ccccc2)c2ccccc21 (stereo not drawn)	?	19070	0	0
CCOc1ccccc1NC(=O)N1CCC(c2nc3ccccc3[nH]2)CC1	?	21924	0	0
CC1=NN(c2ccccc2)C(=O)/C1=C\N1CC(C)OC(C)C1 (stereo not drawn)	0	16159	0	0
CN1CCN(CCCNC(=O)CN2C(=O)COc3ccccc32)CC1	0	0	0	0
CC12CCC(=O)N1C(C(=O)Nc1ccc(F)c(Cl)c1)CS2 (stereo not drawn)	0	0	0	0
O=C(NCc1cccnc1)c1ccc2c(c1)OCO2	?	22188	0	0
CCOc1ccccc1N=Cc1c(O)n(C)c(=O)n(C)c1=O	0	0	0	0
CCNc1nc(NC(C)C)nc(NS(=O)(=O)c2ccc(Cl)cc2)n1	0	22725	0	0
CC(Oc1ccccc1Cl)C(=O)Nc1ccc(S(=O)(=O)Nc2nccs2)cc1 (stereo not drawn)	0	0	0	0
CCOc1cc(/C=C2\C(=N)N3N=C(CC)SC3=NC2=O)ccc1OCCOc1ccc(NC(C)=O)cc1	0	0	?	0
Cc1nnc(SCc2ccccc2CSc2nnc(C)s2)s1	0	0	0	0
COc1cccc(NC(=O)CN2CCC(C)CC2)c1	?	22557	0	0
CCCCC1CCC(C(=O)NCc2ccc3c(c2)OCO3)CC1 (stereo not drawn)	0	23610	0	0
O=C(OCCCN1CCCC1)C1(c2ccccc2)CCCC1	?	24071	0	0
CSc1ccccc1NC(=O)c1cc(-c2cccs2)on1	?	24196	0	0
O=C(c1ccco1)N(Cc1ccccc1)Cc1ccccn1	0	0	0	0
CC1=C/C(=N\NC(=O)c2ccccc2)CC1	0	0	0	0
CC1(C)CC(=O)C(C(c2ccco2)C2C(=O)CC(C)(C)CC2=O)C(=O)C1	0	23157	0	0
COc1cc(/C=C(/C#N)C(=O)NCCc2c[nH]c3ccccc23)ccc1OCc1ccccc1F	0	23745	0	0
SMILES	BoNT A protease	Bead autofluor	BoNT-F LC inh	Anthrax LF inh2
CN1CCN(c2ccccc2NC(=O)c2ccc(-c3ccccc3[N+](=O)[O-])o2)CC1	0	0	0	?
O=C(COC(=O)Cc1c(F)cccc1Cl)NC(=O)Nc1ccccc1F	0	0	0	0
Cc1cc(C)nc(NC(=O)c2ccc(Br)cc2)n1	0	0	?	0
COc1cccc(NC(=O)N(C2CCCCC2)C(C)c2cccs2)c1 (stereo not drawn)	0	19720	0	0
Cc1ccccc1-c1nc(CN2CCC(C(=O)NCCCN3CCCC3)CC2)c(C)o1	0	17690	0	0
N#Cc1cc(Oc2ccc3ccccc3c2)c(-n2nnc3ccccc32)cc1C#N	0	20725	0	0
CC1(C)CC[C@]2(CO)CC[C@]3(C)C(=CCC4[C@@]5(C)CC[C@H](O)[C@@](C)(CO)C5CC[C@]43C)[C@@H]2C1 (stereo partly drawn)	0	0	0	0
Cn1c(C(=O)NCc2ccc3c(c2)OCO3)cc2sccc21	0	17632	0	0
CCOC(=O)c1sc2ncnc(NCC(c3cccs3)N(C)C)c2c1C (stereo not drawn)	0	24092	0	0
Cc1ccccc1-c1nc(CN2CCC(C(=O)NCc3cccnc3)CC2)c(C)o1	?	22517	0	0
Cc1cccc(C(=O)NCC(=O)OCCOc2ccccc2Cl)c1	0	?	0	0
Cc1nc(=O)c(-c2ccccc2)c(C)n1-c1ccc(S(N)(=O)=O)cc1	0	0	0	0
O=C(O)CN1C(=O)S/C(=C\c2cccnc2)C1=O	0	0	0	0
CCc1cccc(CC)c1NC(=O)C1CN(S(=O)(=O)c2ccccc2)CCN1S(=O)(=O)c1ccccc1 (stereo not drawn)	0	0	0	0
Cc1cc(C)cc(Oc2nn[nH]n2)c1	0	24301	0	0
COc1ccc(NC(=O)CN2CCN(Cc3ccc4c(c3)OCO4)CC2)cc1OC	0	0	0	0
